Assay results reported in PubChem BioAssay (Tox21).
Records with an inconclusive call do not appear. Active and inactive are the calls of the source. Unless noted, the call rests on the fitted dose curve; in most records, active means well fitted curve in the direction sought with a large enough effect in the repeat runs; inconclusive means weak or mixed curves; inactive means no such curve, though single readings can be large; an effect the other way counts as inactive or inconclusive.

How the values were obtained:
[1] = target: Estrogen receptor (Homo sapiens) (UniProt P03372); test: qHTS assay to identify small molecule agonists of the estrogen receptor alpha (ER-alpha) signaling pathway in the presence of an antagonist (AID 1259383; calls by dose curve; further: top concentration of the series differs between compounds; nearly all actives have a fitted effect of over 15% in size)
How it was run: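 Quantitative HTS confirmation: compounds titrated at 15 concentrations onto estrogen-deprived VM7Luc4E2 cells carrying a four-ERE luciferase construct, with ICI-182,780 present at 10.0nM final. Signal is luminescence after 22hr exposure.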

[2] = qHTS assay to identify small molecule agonists or antagonists of the thyroid stimulating hormone receptor (TSHR) signaling pathway - wild type cell line counter screen (AID 1259384; calls by dose curve)
How it was run: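 Wild-type HEK293 cells were plated 18 h at 37 C/5% CO2, pin-dosed with compound plus Ro20-1724 medium, held 30 min at room temperature, then given cAMP-d2 and anti-cAMP-cryptate; fluorescence was read after 1 h. Fifteen concentrations, triplicate.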

[3] = target: Thyrotropin receptor (Homo sapiens) (UniProt P16473); test: qHTS assay to identify small molecule antagonists of the thyroid stimulating hormone receptor (TSHR) signaling pathway (AID 1259385; calls by dose curve; further: nearly all actives have a fitted effect of over 20% in size)
How it was run: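 TSHR-HEK293 cells were plated and held 18 h at 37C/5% CO2, then given compound plus Ro20-1724 and stimulated with TSH at 1.5 ng/mL final. After 30 min at room temperature, cAMP was detected with cAMP-d2/anti-cAMP-cryptate (1 h) by fluorescence.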

[4] = qHTS assay to identify small molecule agonists of the estrogen receptor alpha (ER-alpha) signaling pathway in the presence of an antagonist - cell viability counter screen (AID 1259386);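 further: series mostly up to about 92 µM; cells exposed to compounds for 22 h at 37 °C before the viability read; nearly all actives have a fitted effect of over 30% in size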
How it was run: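 The test measures whether compounds kill ER-alpha reporter cells (VM7Luc4E2) under antagonist co-treatment (ICI-182,780, 10.0nM). Fluorescence from CellTiter-Fluor is read after a 22hr exposure.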

[5] = target: Progesterone receptor (Homo sapiens) (UniProt P06401); test: qHTS assay to identify small molecule agonists of the progesterone receptor (PR) signaling pathway (AID 1346784; calls by dose curve; further: nearly all actives have a fitted effect of over 30% in size)
How it was run: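 Cells (PR-UAS-bla HEK 293T, GripTite) were plated in assay medium containing 2% charcoal-stripped FBS and incubated 6 hr. Test compounds in DMSO were added for 16 hr at 37C. FRET substrate was then loaded for 2 hr at room temperature before fluorescence reading.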

[6] = target: Progesterone receptor (Homo sapiens) (UniProt P06401); test: qHTS assay to identify small molecule antagonists of the progesterone receptor (PR) signaling pathway (AID 1346795; active means well fitted inhibition curve with a large enough effect in the signal ratio in the repeat runs, not every such curve was filed as active; the % refers to the signal ratio)
How it was run: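 Antagonist mode: compounds tested against 1 nM (final) promegestone stimulation in HEK293T cells expressing PR-UAS-bla reporter, 16 hr at 37C, 5% CO2; beta-lactamase activity detected via B/G FRET substrate after 2 hr at room temperature.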

[7] = qHTS assay to identify small molecule antagonists of the progesterone receptor (PR) signaling pathway - cell viability counter screen (AID 1346798); further: series mostly up to about 92 µM; nearly all actives have a fitted effect of over 50% in size
How it was run: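 Counter screen for cytotoxicity: viability of PR-UAS-bla HEK293T cells was measured with CellTiter-Glo luminescence following 16 hr compound exposure in the presence of R5020.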

[8] = qHTS assay to identify small molecule agonists of the progesterone receptor (PR) signaling pathway - cell viability counter screen (AID 1346799; calls by dose curve; further: nearly all actives have a fitted effect of over 45% in size)
How it was run: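 Cells (PR-UAS-bla HEK293T) are plated at 3,000/well in 2% charcoal-stripped FBS medium, rested 6 hr, dosed and incubated 16 hr at 37C. CellTiter-Glo is then added and luminescence measured after 30 min at room temperature.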

[9] = qHTS assay to identify small molecule antagonists of the TGF-beta/Smad signaling pathway - cell viability counter screen (AID 1346824); further: nearly all actives have a fitted effect of over 50% in size
How it was run: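 SBE-bla HEK 293T cells were plated overnight at 37 C, then given compounds in DMSO plus TGF-beta1 (added as 0.25 ng/mL solution) for 5 hr. After the bla read, CellTiter-Glo was added to the same wells and luminescence read after 30 min at room temperature.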

[10] = qHTS assay to identify small molecule agonists of the TGF-beta/Smad signaling pathway - cell viability counter screen (AID 1346829); further: top concentration of the series differs between compounds; nearly all actives have a fitted effect of over 45% in size
How it was run: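 CellTiter-Glo luminescence readout; SBE-bla HEK 293T cells, overnight plating, compound 5 hr at 37 C/5% CO2, then bla substrate 2 hr RT, then CellTiter-Glo 30 min RT.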

[11] = qHTS assay to identify small molecule agonists of the TGF-beta/Smad signaling pathway (AID 1346859; active means well fitted activation curve with a large enough effect in the signal ratio in the repeat runs, not every such curve was filed as active; the % refers to the signal ratio; further: series mostly up to about 77 µM)
How it was run: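 Reporter line: HEK 293T with stably integrated SBE-controlled beta-lactamase. Compound exposure lasts 5 hr at 37 C and 5% CO2; substrate loading follows for 2 hr at room temperature, with emission read at 460 and 530 nm.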

[12] = target: Thyrotropin-releasing hormone receptor (Homo sapiens) (UniProt P34981); test: qHTS assay to identify small molecule antagonists of the thyrotropin-releasing hormone receptor (TRHR) signaling pathway (AID 1346877; active means well fitted inhibition curve with a large enough effect in the repeat runs, not every such curve was filed as active; further: series mostly up to about 51 µM)
How it was run: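 Overnight-plated (18 h, 37 °C) HEK293 cells expressing TRHR were dye-loaded 2 h, treated with compound, then stimulated with TRH at 1 nM final. Fluorescence intensity was captured every second for 3 min.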

[13] = Human pregnane X receptor (PXR) small molecule agonists, qHTS cell viability counter screen (AID 1346977); further: nearly all actives have a fitted effect of over 50% in size
How it was run: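 Cytotoxicity counter screen run in the same wells as the PXR luciferase assay, using PXR-Luc HepG2 cells in charcoal-stripped serum medium. Viability: CellTiter-Fluor fluorescence after 24hr compound treatment.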

[14] = Caspase-3/7 induction in HepG2 cells by small molecules, qHTS assay (AID 1346978); further: nearly all actives have a fitted effect of over 15% in size
How it was run: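 Wild-type HepG2 cells (2,000/well) were settled 5 h at 37 C, 5% CO2, then exposed to compounds in DMSO for 17 h. Caspase-3/7 activity was read by luminescence 30 min after adding Caspase-Glo 3/7 reagent at room temperature.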

[15] = Caspase-3/7 induction in CHO-K1 cells by small molecules, qHTS cell viability counter screen (AID 1346979); further: nearly all actives have a fitted effect of over 35% in size
How it was run: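 Cytotoxicity counter screen run in parallel with the caspase-3/7 assay: CHO-K1 cells, 16hr compound treatment at 37C, then CellTiter-Fluor for 1hr before fluorescence reading.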

[16] = Caspase-3/7 induction in CHO-K1 cells by small molecules, qHTS assay (AID 1346980); further: nearly all actives have a fitted effect of over 15% in size
How it was run: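 Wild-type cells were seeded at 1,500 per well and settled 5 hr at 37 C, 5% CO2, then exposed to DMSO-dissolved compounds for 17 hr. Caspase-Glo 3/7 reagent was added, and luminescence was read after 30min at room temperature.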

[17] = Caspase-3/7 induction in HepG2 cells by small molecules, qHTS cell viability counter screen (AID 1346981); further: series mostly up to about 92 µM; nearly all actives have a fitted effect of over 30% in size
How it was run: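 Treatment of HepG2 cells with DMSO-delivered compounds ran 16 hr at 37 C following a 5-hr pre-incubation of 2,000 cells/well. CellTiter-Fluor fluorescence, read after 1 hr, served as the viability measure in a qHTS format.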

[18] = target: Nuclear receptor subfamily 1 group I member 2 (Homo sapiens) (UniProt O75469); test: Human pregnane X receptor (PXR) small molecule agonists, qHTS assay (AID 1346982); further: nearly all actives have a fitted effect of over 35% in size
How it was run: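 Stable HepG2 line reporting PXR-mediated CYP3A4 expression via luciferase. Treatment: 24 hr with compounds in DMSO at 37 C. Detection: ONE-Glo luminescence.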

[19] = target: Nuclear receptor subfamily 1 group I member 2 (Rattus norvegicus) (UniProt Q9R1A7); test: Rat pregnane X receptor (rPXR) activation by small molecules, qHTS assay (AID 1346983); details: rPXR luciferase reporter cells, One-Glo luminescence, 24 h; max activation: hits give high values; further: nearly all actives have a fitted effect of over 20% in size
How it was run: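 Cell-based rPXR luciferase reporter assay, 2,000 cells per well, rested 5hr at 37 C before compound addition in DMSO, then 24 hr at 37 C. One-Glo reagent was added and luminescence read after 30 min at room temperature.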

[20] = target: Thyrotropin-releasing hormone receptor (Homo sapiens) (UniProt P34981); test: qHTS assay to identify small molecule agonists of the thyrotropin-releasing hormone receptor (TRHR) signaling pathway (AID 1346891; calls by dose curve;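 further: HEK293 cells expressing TRHR with calcium dye readout; series mostly up to about 58 µM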)
How it was run: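 Cells: TRHR-Hek293, seeded and incubated 18 h. Dye loading: 2 h at 37 °C. Compound added from DMSO stock by pin tool. Read-out: kinetic calcium fluorescence over 3 min.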
On the % scale 0 is the no-effect control and ±100 the full control effect.

Chain of Thyrotropin-releasing hormone receptor (Homo sapiens) (P34981 whole entry, looked up): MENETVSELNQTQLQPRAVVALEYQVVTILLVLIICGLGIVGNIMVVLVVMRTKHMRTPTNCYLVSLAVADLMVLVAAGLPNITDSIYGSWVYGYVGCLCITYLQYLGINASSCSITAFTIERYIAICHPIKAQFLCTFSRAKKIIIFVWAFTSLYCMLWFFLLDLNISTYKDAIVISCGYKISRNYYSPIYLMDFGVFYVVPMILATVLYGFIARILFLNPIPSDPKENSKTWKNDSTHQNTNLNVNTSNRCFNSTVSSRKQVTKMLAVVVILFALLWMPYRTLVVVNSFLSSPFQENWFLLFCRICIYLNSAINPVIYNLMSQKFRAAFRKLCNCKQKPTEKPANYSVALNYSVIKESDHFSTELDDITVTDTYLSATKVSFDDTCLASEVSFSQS
Chain of Nuclear receptor subfamily 1 group I member 2 (Rattus norvegicus) (Q9R1A7 whole entry, looked up): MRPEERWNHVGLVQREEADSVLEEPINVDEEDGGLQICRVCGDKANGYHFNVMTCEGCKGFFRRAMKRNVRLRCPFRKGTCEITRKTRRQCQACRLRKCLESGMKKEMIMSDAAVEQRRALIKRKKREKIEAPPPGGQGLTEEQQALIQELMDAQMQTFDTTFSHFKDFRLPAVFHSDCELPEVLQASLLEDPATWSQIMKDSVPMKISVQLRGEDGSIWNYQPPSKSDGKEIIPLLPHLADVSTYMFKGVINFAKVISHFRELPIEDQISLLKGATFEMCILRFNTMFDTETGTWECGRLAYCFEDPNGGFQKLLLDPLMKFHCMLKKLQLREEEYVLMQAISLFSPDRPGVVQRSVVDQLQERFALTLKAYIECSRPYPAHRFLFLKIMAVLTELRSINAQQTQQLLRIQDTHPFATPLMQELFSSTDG
Chain of Progesterone receptor (Homo sapiens) (P06401 whole entry, looked up): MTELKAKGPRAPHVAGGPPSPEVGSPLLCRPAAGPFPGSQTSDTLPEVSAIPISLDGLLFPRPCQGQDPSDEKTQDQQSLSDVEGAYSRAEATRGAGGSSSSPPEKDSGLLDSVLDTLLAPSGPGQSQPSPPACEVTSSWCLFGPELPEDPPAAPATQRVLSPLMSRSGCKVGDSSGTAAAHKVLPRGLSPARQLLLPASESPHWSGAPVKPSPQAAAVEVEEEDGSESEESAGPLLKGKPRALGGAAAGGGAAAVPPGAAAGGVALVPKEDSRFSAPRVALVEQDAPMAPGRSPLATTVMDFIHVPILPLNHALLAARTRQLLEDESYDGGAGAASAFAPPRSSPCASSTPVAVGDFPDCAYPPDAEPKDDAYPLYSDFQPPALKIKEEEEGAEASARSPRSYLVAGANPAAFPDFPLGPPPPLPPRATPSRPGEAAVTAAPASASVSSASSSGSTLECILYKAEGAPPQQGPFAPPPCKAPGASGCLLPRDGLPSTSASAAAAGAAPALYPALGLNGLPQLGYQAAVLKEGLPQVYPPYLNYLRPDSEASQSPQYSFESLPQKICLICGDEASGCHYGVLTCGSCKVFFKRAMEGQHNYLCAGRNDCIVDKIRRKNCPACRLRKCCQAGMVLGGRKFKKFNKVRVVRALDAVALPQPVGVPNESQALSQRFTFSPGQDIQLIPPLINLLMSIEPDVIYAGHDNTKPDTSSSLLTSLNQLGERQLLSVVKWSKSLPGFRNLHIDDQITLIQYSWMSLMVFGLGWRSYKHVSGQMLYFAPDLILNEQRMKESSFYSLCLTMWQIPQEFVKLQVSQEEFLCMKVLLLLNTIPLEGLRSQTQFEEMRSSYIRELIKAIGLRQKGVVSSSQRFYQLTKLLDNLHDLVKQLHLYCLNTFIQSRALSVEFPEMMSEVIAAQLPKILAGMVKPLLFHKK
Chain of Thyrotropin receptor (Homo sapiens) (P16473 whole entry, looked up): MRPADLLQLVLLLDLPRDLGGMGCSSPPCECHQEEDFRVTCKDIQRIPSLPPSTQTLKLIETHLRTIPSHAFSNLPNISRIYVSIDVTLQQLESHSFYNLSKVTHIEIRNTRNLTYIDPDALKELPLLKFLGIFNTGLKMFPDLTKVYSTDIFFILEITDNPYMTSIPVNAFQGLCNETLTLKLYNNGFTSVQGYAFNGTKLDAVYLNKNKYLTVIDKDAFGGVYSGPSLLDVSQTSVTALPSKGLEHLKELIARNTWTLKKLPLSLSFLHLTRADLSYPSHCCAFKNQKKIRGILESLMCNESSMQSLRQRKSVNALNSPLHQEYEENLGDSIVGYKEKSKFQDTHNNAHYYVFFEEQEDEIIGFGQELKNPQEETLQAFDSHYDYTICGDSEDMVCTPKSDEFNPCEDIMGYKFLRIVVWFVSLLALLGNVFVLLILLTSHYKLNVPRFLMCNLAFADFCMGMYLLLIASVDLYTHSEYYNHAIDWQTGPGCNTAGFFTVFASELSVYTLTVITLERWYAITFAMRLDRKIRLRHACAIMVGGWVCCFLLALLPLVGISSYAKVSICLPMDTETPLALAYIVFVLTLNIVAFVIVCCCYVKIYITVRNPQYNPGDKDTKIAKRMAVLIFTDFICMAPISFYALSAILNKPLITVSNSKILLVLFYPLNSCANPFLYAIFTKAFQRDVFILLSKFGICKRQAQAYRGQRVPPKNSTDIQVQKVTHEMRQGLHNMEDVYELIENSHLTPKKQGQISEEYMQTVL
Chain of Estrogen receptor (Homo sapiens) (P03372 whole entry, looked up): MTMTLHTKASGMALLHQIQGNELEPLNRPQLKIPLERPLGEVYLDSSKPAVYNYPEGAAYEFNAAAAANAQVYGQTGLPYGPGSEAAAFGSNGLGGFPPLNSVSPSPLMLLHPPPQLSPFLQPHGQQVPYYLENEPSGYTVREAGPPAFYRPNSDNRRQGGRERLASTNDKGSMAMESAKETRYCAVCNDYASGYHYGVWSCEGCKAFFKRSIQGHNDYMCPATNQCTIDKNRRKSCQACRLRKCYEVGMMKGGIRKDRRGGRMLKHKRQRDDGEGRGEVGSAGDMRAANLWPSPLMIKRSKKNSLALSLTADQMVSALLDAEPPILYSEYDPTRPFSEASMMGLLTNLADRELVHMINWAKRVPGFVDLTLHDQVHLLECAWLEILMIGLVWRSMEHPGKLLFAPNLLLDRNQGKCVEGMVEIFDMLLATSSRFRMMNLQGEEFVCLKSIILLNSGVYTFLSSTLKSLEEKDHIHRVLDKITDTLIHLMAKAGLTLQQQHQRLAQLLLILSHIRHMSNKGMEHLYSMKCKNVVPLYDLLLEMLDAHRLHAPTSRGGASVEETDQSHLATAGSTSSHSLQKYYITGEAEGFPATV
Chain of Nuclear receptor subfamily 1 group I member 2 (Homo sapiens) (O75469 whole entry, looked up): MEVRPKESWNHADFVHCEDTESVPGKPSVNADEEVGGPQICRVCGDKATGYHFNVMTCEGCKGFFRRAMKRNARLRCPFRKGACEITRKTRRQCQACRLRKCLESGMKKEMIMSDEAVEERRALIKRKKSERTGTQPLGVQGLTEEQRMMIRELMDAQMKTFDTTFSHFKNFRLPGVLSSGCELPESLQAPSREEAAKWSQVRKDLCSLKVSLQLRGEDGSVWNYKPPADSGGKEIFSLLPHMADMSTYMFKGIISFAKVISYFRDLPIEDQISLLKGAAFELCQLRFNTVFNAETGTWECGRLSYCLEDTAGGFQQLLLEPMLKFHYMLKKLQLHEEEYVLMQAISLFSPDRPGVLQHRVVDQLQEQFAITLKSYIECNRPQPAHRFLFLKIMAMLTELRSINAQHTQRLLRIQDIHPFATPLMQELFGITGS

CN1CCN(C(=O)C2CCCCC2)CC1
inactive: Potency [1] | outcome [2] | outcome [3] | outcome [4] | Potency [5] | Potency [6] | outcome [7] | Potency [8] | outcome [9] | outcome [10] | outcome [11] | outcome [12] | outcome [13] | outcome [14] | Potency [15] | outcome [16] | outcome [17] | Potency [18] | max activation [19] -9.64%

C[n+]1ccccc1/C=N/O
inactive: Potency [1] | outcome [2] | outcome [3] | outcome [4] | Potency [5] | Potency [6] | Potency [8] | outcome [9] | outcome [10] | outcome [11] | outcome [12] | Potency [20] | outcome [13] | outcome [14] | Potency [15] | outcome [17] | Potency [18] | max activation [19] -0.461%

CNC(C)=O
inactive: Potency [1] | outcome [2] | outcome [3] | outcome [4] | Potency [5] | Potency [6] | outcome [7] | outcome [11] | outcome [12] | Potency [20] | outcome [13] | outcome [14] | Potency [15] | outcome [16] | outcome [17] | Potency [18]

CN(C)CCc1c[nH]c2ccc(C[C@H]3COC(=O)N3)cc12
inactive: Potency [1] | outcome [2] | outcome [3] | outcome [4] | Potency [5] | outcome [7] | Potency [8] | outcome [10] | outcome [11] | outcome [12] | Potency [20] | outcome [13] | outcome [14] | Potency [15] | outcome [16] | outcome [17] | Potency [18] | max activation [19] -1.7%

C[C@@H]1CC[C@@]2(OC1)O[C@H]1C[C@H]3[C@@H]4CC[C@H]5C[C@@H](O)CC[C@]5(C)[C@H]4CC(=O)[C@]3(C)[C@H]1[C@@H]2C
inactive: activation [1] 0.597% [at 8.39 µM] | cAMP activity change [2] -0.224% [at 8.39 µM] | activity change, negative = inhibition [3] -0.41% [at 8.39 µM] | activity change, negative = cytotoxicity [4] 0.111% [at 8.39 µM] | activation [5] -0.697% [at 8.39 µM] | activity change, negative = cytotoxicity [7] 12.3% [at 8.39 µM] | activity change, negative = cytotoxicity [8] 3.64% [at 8.39 µM] | viability change, negative = cytotoxic [9] -1.38% [at 6.97 µM] | activity change, negative = cytotoxicity [10] -1.03% [at 6.97 µM] | activation [11] -4.07% [at 6.97 µM] | activity, negative = inhibition [12] 1.5% [at 4.65 µM] | activity change, negative = cytotoxicity [13] 11.4% [at 8.39 µM] | caspase activation [14] 0.244% [at 8.39 µM] | activity change, negative = cytotoxicity [15] 2.81% [at 8.39 µM] | caspase-3/7 activation [16] -0.713% [at 8.39 µM] | activity change, negative = cytotoxicity [17] 6.1% [at 8.39 µM] | activation [18] -7.1% [at 8.39 µM] | max activation [19] -0.0535%

O=C(CCBr)N1CCN(C(=O)CCBr)CC1
inactive: Potency [1] | outcome [2] | outcome [3] | outcome [4] | Potency [8] | outcome [9] | outcome [11] | outcome [12] | Potency [20] | outcome [13] | outcome [14] | Potency [15] | outcome [16] | outcome [17] | Potency [18] | max activation [19] -2.92%

Cc1cccc(N)n1
inactive: Potency [1] | outcome [2] | outcome [4] | Potency [5] | Potency [6] | outcome [7] | Potency [8] | outcome [9] | outcome [10] | outcome [11] | outcome [13] | outcome [14] | outcome [16] | outcome [17] | Potency [18]
